The values that follow come from PubChem BioAssay AID493035 (The Scripps Research Institute Molecular Screening Center, 2011).

A word on the inhibition: it is the drop in the measured response relative to a control, in per cent.

About 45 (2%) of roughly 2,000 compounds were called active. The sample holds actives, similar compounds and a random draw of the others, so the mix is not that of the screen. A number with no mark means an inactive call.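 Rule for the calls: active = inhibition above the mean of all tested compounds plus 3 SD (cut at about 49% in these data); inactive = the rest.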

Perilipin-5 (Homo sapiens) + 1-acylglycerol-3-phosphate O-acyltransferase ABHD5 (Homo sapiens), sequence (Q00G26 whole entry, looked up): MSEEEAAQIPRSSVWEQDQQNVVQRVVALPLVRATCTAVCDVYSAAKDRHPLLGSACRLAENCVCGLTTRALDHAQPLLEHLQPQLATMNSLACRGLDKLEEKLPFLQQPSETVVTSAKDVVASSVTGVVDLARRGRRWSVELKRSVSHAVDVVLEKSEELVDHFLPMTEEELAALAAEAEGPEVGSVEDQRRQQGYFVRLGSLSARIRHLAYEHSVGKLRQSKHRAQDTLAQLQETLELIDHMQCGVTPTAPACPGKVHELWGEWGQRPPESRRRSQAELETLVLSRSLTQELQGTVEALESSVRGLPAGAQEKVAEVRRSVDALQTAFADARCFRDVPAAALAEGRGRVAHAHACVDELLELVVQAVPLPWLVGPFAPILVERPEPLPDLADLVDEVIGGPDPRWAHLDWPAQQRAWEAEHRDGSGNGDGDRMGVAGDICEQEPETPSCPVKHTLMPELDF
Perilipin-5 (Homo sapiens) + 1-acylglycerol-3-phosphate O-acyltransferase ABHD5 (Homo sapiens), sequence (Q8WTS1 whole entry, looked up): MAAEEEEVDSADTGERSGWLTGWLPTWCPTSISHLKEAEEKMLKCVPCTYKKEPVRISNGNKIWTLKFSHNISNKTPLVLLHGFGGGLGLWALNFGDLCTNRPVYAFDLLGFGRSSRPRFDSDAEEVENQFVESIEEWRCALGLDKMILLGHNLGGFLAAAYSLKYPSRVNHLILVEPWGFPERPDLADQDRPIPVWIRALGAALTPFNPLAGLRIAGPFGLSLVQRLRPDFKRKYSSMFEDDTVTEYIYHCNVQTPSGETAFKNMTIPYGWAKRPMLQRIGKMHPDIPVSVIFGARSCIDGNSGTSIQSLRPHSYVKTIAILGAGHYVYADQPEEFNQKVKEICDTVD

This assay has as its target Perilipin-5 (Homo sapiens) + 1-acylglycerol-3-phosphate O-acyltransferase ABHD5 (Homo sapiens) (UniProt Q00G26+Q8WTS1). Briefly: blockers of ABHD5 binding to perilipin-5 – cell lysate, split luciferase complementation, luminescence, NIH validation set, pilot screen (AID 493035).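 Note: 0% = DMSO only wells while the 100% control is not stated.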 Particulars: split G. princeps luciferase complementation, lysates, 4 h; at 7.9 µM, active compounds read high.
With `CN(C)CCCN1c2ccccc2Sc2ccccc21`, the inhibition was -13%.

With `Cc1[nH]c2ccccc2c1/C=C/c1nc2ccccc2c(=O)n1CCO`, the inhibition is 8.95%. Consider `Cc1cccc(C(=O)c2cccc(C)c2)c1`, for which the inhibition is -8.84%. On to `CSCCC(NC(C)=O)C(=O)Oc1ccc2c3c(c(=O)oc2c1)CCCC3` (stereo not drawn), for which the inhibition is 1.97%.

With `Cn1c(=O)[nH]c(=O)c2c1nc(NCc1ccco1)n2CCCc1ccccc1`, the inhibition was -10%.

On to `Cc1ccc2c(c1)C(O)(CC(=O)/C=C/C=C/c1ccccc1)C(=O)N2` (stereo not drawn), for which the inhibition was 24.3%. The figure for `COCCCN1C(=O)/C(=C\c2cccs2)C(C(=O)OC)=C1C` is 0.91%; for `COc1c(C=O)c(CCN(C)C(=O)c2ccc(F)cc2)cc2c1OCO2` it is 3.02%. Under `COc1ccccc1C(CC(=O)Nc1ccccc1C)c1ccc(OC(C)C)cc1` (stereo not drawn) stands 1.65%; under `COc1ccccc1C(=O)Nc1cc2cc(Br)ccc2oc1=O`, -7.35%. The figure for `O=C(COc1ccc2c(-c3ccccc3)cc(=O)oc2c1)NCc1cccs1` is 9.91%; for `O=C(CCCCCCCC(=O)c1ccccc1)c1ccccc1` it is -4.5%.

In the case of `COc1ccc(Cc2noc(CN(C)CCN3CCc4ccccc4C3)n2)cc1OC`, the inhibition was -5.39%. The figure for `Cc1cc(C)c(NC(=O)NC(=O)C(Cl)(Cl)Cl)c(C)c1` is -18.5%; for `COC(=O)c1cc(-c2ccc(C)o2)nc2ccccc12` it is 72.8% (active); for `COc1ccc2oc(=O)c(C(=O)Nc3ccccc3-c3ccccc3)cc2c1` it is -5.51%. `C/C(=N/N1CCN(Cc2cccc3ccccc23)CC1)c1cccnc1`: the inhibition was -8.01%.

On to `COc1ccc(C(=O)Nc2ccccc2C(=O)NCCCn2ccnc2)cc1`, for which the inhibition is -6.29%.

For the molecule `c1ccc(Cn2ncc3c(Nc4ccccc4)ncnc32)cc1`, the inhibition was -6.21%.

With `O=C(/C=C/c1ccco1)N1CCN(c2ccccc2)CC1`, the inhibition is 2.96%. The figure for `COC(=O)C1=C(C)N(Cc2ccco2)C(=O)/C1=C\c1ccc([N+](=O)[O-])cc1` is 84.5% (active). Under `COc1cccc2c(=O)c(C/C=C(/C)Cl)c(C)[nH]c12` stands -0.4%; under `COc1ccc(OC(C)C(=O)Nc2ccccc2F)cc1` (stereo not drawn), 2.02%. The figure for `CC(C)[C@H](NC(=O)[C@@H]1CSCN1C(=O)OC(C)(C)C)C(=O)NCC1CCC(C(=O)O)CC1` (stereo partly drawn) is -18.6%.

Turning to `O=C1C2C3C=CC(C4CC34)C2C(=O)N1/N=C/c1ccc(-c2ccc([N+](=O)[O-])cc2)o1` (stereo not drawn), the inhibition was -2%. Under `O=C1CCCN1CCCn1cnc2c([nH]c3ccc(F)cc32)c1=O` stands 1.78%; under `O=C(/C=C/c1ccccc1)/C=C/c1ccccc1`, 92.3% (active); under `COc1cc(/C=C(\C#N)C(=O)N2CCc3ccccc32)ccc1O`, 50.3% (active). Under `COc1cc(C(=O)Nc2cccc(-c3nnc(-c4ccco4)o3)c2)ccc1OC(C)=O` stands -3.44%. The figure for `COc1ccc(NC(=O)CC2C(=O)N(C)C(=S)N2Cc2ccncc2)cc1` (stereo not drawn) is -3.37%; for `COc1ccc2cc[nH]c2c1` it is 5.24%; for `N#C/C(C(N)=O)=c1/ccc2c(c1)N1C3=C(CCCC3)CC3CCCCC31N=2` (stereo not drawn) it is 25.4%. Regarding `O=C(Nc1cccc(C(=O)O)c1)/C(=C\c1ccccc1)NC(=O)c1ccccc1`, the inhibition was -2.05%. The figure for `Cc1nnc(SCC(=O)N2CCCC(C(=O)c3ccc(Cl)cc3)C2)o1` (stereo not drawn) is 0.98%; for `COc1ccc(CNCCC(c2ccc(F)cc2)c2ccc(OC(C)C)cc2)cc1OC` (stereo not drawn) it is -5.38%; for `N#C/C(=C/c1ccccc1)C(=O)NCc1ccccc1` it is 62.6% (active). Regarding `COc1ccc(-c2nnc(-c3cc4c(ccc5ccccc54)oc3=O)o2)cc1`, the inhibition was 5.2%. For `O=c1nc2sc3ccccc3n2c(=O)n1-c1ccc(Cl)cc1`, the inhibition was 5.72%. Under `CCN(CC)C(=S)SSC(=S)N(CC)CC` stands 95.2% (active). The figure for `COc1ccc(C(=O)/C=C/c2ccc(OC(=O)c3cc(OC)c(OC)c(OC)c3)cc2)cc1` is 40.8%; for `COc1cc(OC)c2c(C)c(Cl)c(=O)oc2c1` it is -6.84%. Under `COc1cc2c3c(c1)C(C)CC(C)(C)N3C(=O)C2=O` (stereo not drawn) stands 3.84%; under `COc1ccc(C2=C(CN(C)C)C(c3ccccc3)c3ccccc3O2)cc1` (stereo not drawn), 1.13%; under `Cc1ccc(C(=O)O)cc1NC(=O)c1cccs1`, -5.26%. Consider `CCCOc1ccc(-c2cc(C(=O)NCC3CCCO3)c3ccccc3n2)cc1` (stereo not drawn), for which the inhibition is -0.81%. Under `COc1ccc(N2CCN(C(=S)NCc3ccccc3)CC2)cc1` stands 10.2%; under `COc1ccc2cc(-c3nc4ccccc4n3C)c(=O)oc2c1`, -5.19%; under `O=C1ON=C(c2ccc(Cl)cc2)/C1=C/c1ccc(O)cc1`, 70.2% (active). The figure for `Cc1ccc(-c2nnc(-c3ccc4c(c3)OCO4)o2)cc1` is -9.18%. Take `COc1ccccc1C(=O)Oc1ccc2c(c1)O/C(=C\c1ccncc1)C2=O`: the inhibition was 35.9%. Under `COc1ccc(C2=NOC(COc3ccc4c(C)cc(=O)oc4c3)C2)c(OC)c1` (stereo not drawn) stands 27.1%; under `Cc1ccc2c(CC(=O)O)coc2c1`, -6.46%; under `CC(=Nc1ccccc1)C1=C(O)CCCC1=O`, 0.34%. Under `O=C(NO)c1ccccc1O` stands -11.8%. Under `CC(C)N1C(=O)/C(=C\c2nc3ccccc3c(=O)[nH]2)c2ccccc21` stands 64.9% (active); under `Cc1nonc1CN(C)C(=O)c1ccc(OC2CCN(C(=O)c3cccnc3)CC2)cc1`, 2.15%; under `COCCOC(=O)C1=C(N)OC2=C(C(=O)CCC2)C1c1cccnc1` (stereo not drawn), 0.01%.

`C=CCn1c(SCC(=O)NC2CCCCC2)nc2ccccc2c1=O`: the inhibition was -1.42%. Under `CC(C)C[C@H](NC(=O)NC(C)C)C(=O)O` stands -0.17%. In the case of `Cc1oc2c(C)c3oc(=O)c4c(c3cc2c1C)CCCC4`, the inhibition is 1.69%.

For `CC1(C)CC(NC(=O)C23CCC(C)(C(=O)C2=O)C3(C)C)CC(C)(C)N1` (stereo not drawn), the inhibition is -7.41%. The figure for `Cc1ccc(C2=NOC(=O)/C2=C\C=C\c2ccccc2)cc1` is 94.4% (active); for `c1cc(-c2ccncc2)ccn1` it is -3.86%. Under `N#C/C(=C\c1ccc(O)c(O)c1)C(=O)NCCCc1ccccc1` stands 28.2%. Under `N/C(=N\OC(=O)/C=C/c1ccccc1)c1ccc(Br)cc1` stands -11.8%. Turning to `Cc1ccc(S(=O)(=O)n2ccnc2)cc1C`, the inhibition was -3.74%. The figure for `O=C1CCCN1C(=O)CCC(=O)N1CCCC1=O` is 4.49%. The figure for `COc1cc2c(cc1OC)/C(=C/c1ccc(Cl)cc1)C(=O)OC2` is 33.3%.

For the molecule `COc1ccc(O)c(C(=O)/C=C/c2cc3ccccc3o2)c1`, the inhibition was 73.2% (active). For the molecule `COc1ccc(/C=C2\CC/C(=C\c3ccc(OC)c(OC)c3)C2=O)cc1OC`, the inhibition is 72.8% (active). The figure for `CNc1nc(N(C)C)nc(N(C)C)n1` is -0.61%. Under `Cc1ccc(CSCC(=O)NCCCN2CCOCC2)cc1` stands 2.33%; under `O=C(Nc1ncc2c(n1)CC(c1ccco1)CC2=O)c1ccco1` (stereo not drawn), 0.31%.
